Results: PubChem BioAssay

The compounds below were run on Inhibin beta A chain (activin A) (assay: INHBA (activin A) binders on microarrays, primary screen, biochemical, small-molecule microarray, 635 nm fluorescence scan (AID 1107;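 also: mouse activin A protein probed at 4.33 µg/mL on printed slides; score merges bound-protein fluorescence near 667 nm with spot signal-to-noise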)). Settings: small-molecule microarray binding, higher = more signal.

With `COC(=O)c1c(CC[C@@H](CO)NC(=O)N[C@@H](C)Cn2cc(-c3ccccn3)nn2)oc(C(C)=O)c1C(=O)OC` as the compound, how does the composite z-score read?
Its composite z-score is 0.284.

How did the composite z-score turn out when `CC(C)C[C@@H]1NC(=O)[C@@H]2C[C@H](C(=O)NCCCCCCN)[C@H](c3cccc(OCCO)c3)N2C1=O` was run?
The composite z-score was 0.775.

`[N-]=[N+]=Nc1ccccc1C[C@@]1(C(=O)N2CCOCC2)N=C(c2ccc(OCCCO)cc2)O[C@@H]1c1ccccc1` was tested. Which composite z-score did it give?
Its composite z-score is -0.431.

Which composite z-score does the source give for `CCOC(=O)C[C@H]1[C@H](OC(=O)c2cc3ccccc3oc2=O)[C@@H](NC(=O)CC(C)C)c2cc(OCCCO)ccc2N1C(=O)c1ccc2ccccc2n1` here?
Its composite z-score is 0.413.

`Cc1ccc(NN2C(C(O)c3c(F)cccc3Cl)C=CC3C(=O)N(C4CCCCC4)C(=O)C32)cc1` (configuration not stated) was tested. Which composite z-score did it give?
The composite z-score was 1.32.

How did the composite z-score turn out when `O=C1O[C@@H](c2ccccc2)[C@@H](c2ccccc2)N2[C@@H](c3ccc(OCCO)cc3)[C@]3(C(=O)Nc4ccc(C#CC5=CCCCC5)cc43)[C@@H](C(=O)NC[C@H](O)c3ccccc3)[C@H]12` was run?
Its composite z-score is 1.07.

Which composite z-score does the source give for `CCCN1C(=O)[C@]2(Cc3ccccc31)N=C(c1ccc(OCCCO)cc1)O[C@@H]2c1ccccc1` here?
The composite z-score was 0.72.

`C[N+](C)(C)CCCCCCNC(=O)[C@@H]1C[C@@H]2C(=O)N3CCC[C@H]3C(=O)N2[C@@H]1c1ccc(O)cc1` was tested. Which composite z-score did it give?
Its composite z-score is 0.578.

Which composite z-score does the source give for `CCOC(=O)C[C@H]1[C@H](OC(=O)c2ccc(C(=O)c3ccccc3)cc2)[C@@H](NC(=O)CC(C)C)c2cc(OCCCO)ccc2N1C(=O)c1ccccc1` here?
The composite z-score was 0.158.

For `CC1CC/C=C\[C@H]2OC34C=CCN(C(C)C)C(=O)[C@H]3N(CCO)C(=O)[C@@H]4C2C(=O)O1` (some centres not stated), which composite z-score is on record?
Its composite z-score is -0.372.

For `[N-]=[N+]=Nc1ccccc1C[C@]1(C(=O)N2CCOCC2)COC(c2ccc(OCCCO)cc2)=N1`, which composite z-score is on record?
The composite z-score was 0.959.

How did the composite z-score turn out when `CCCCCCc1nc(Cc2cc(OC)c(OC)c(OC)c2)cc2c1[Si](C(C)C)(C(C)C)OC2` was run?
The composite z-score was 0.881.
